The nature of assay [1]: optical density shifts of acrAB sulA E. coli – strain DRC41, OD650, 48 h, E. coli filamentation inducer project, primary screen (AID 1152).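 Further: E. coli MC1000 strain DRC41 lacking acrAB efflux pump and sulA.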 The settings on record: higher = more signal, called active from +8 up or from −8 down.
Assay [2] in a line: probe aLefty1 binding on compound microarray – biochemical, small-molecule microarray, 635/667 nm fluorescence, primary screen (AID 1153).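 Further: score merges spot fluorescence with signal-to-noise ratio from the scanned slide images.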 The settings on record: higher = more signal.
Assay [3] is described as follows: plasmodial surface anion channel blockers, osmotic lysis – cell-based, P. falciparum Indochina, OD700, 1 h, primary screen (AID 1154). The conditions noted are these: P. falciparum Indochina infected RBC osmotic lysis, higher = more signal, called active from +8 up or from −8 down.
The nature of assay [4]: plasmodial surface anion channel blockers, osmotic lysis – cell-based, P. falciparum Indochina, OD700, 2 h, primary screen (AID 1155).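 Further: lysis reports solute entry through the parasite surface anion channel PSAC.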 The conditions noted are these: P. falciparum Indochina infected erythrocytes, higher = more signal, called active from +8 up or from −8 down.
Assay [5] is described as follows: changes in parasitized red cell lysis, either direction – P. falciparum Indochina, OD700, 3 h, PSAC antagonist project, primary screen (AID 1156). The conditions noted are these: P. falciparum-infected erythrocytes, osmotic lysis, higher = more signal, called active from +8 up or from −8 down.
A short description of assay [6]: plasmodial surface anion channel blockers, osmotic lysis – cell-based, P. falciparum Indochina, OD700, 18 h, primary screen (AID 1157). The settings on record: P. falciparum Indochina infected erythrocytes, osmotic lysis OD700, 18 h; higher = more signal, called active from +8 up or from −8 down.
Assay [7] can be described thus: S6 kinase pathway phospho-S6 level changes – cell-based, A549, cytoblot, luminescence, serum-stimulated, primary screen (AID 1158).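 Further: serum-stimulated A549 lung adenocarcinoma cells; signal is phosphorylated S6 detected by cytoblot immunostaining with HRP secondary.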 The conditions noted are these: 5 h, higher = more signal.
Assay [8] has as its target NADPH oxidase 2 (Homo sapiens) (UniProt P04839). Description: compounds shifting NOX2 Amplex Red fluorescence – cell-based, HEK293-NOX2, PMA-stimulated, NOX inhibitor project, primary screen (AID 1159). Further: test concentration not given here. The conditions noted are these: 45 min, higher = more signal, called active from +8 up or from −8 down.
Assay [9] addresses NADPH oxidase 4 (Homo sapiens) (UniProt Q9NPH5). Description: compounds shifting NOX4 Amplex Red fluorescence – cell-based, HEK293-NOX4, tetracycline-induced, NOX inhibitor project, primary screen (AID 1160). The settings on record: HEK293-NOX4, Amplex Red H2O2 fluorescence, 45 min; higher = more signal, called active from +8 up or from −8 down.
In assay [10] the target is NADPH oxidase 5 (Homo sapiens) (UniProt Q96PH1). The assay is described as follows: compounds shifting NOX5 Amplex Red fluorescence – cell-based, HEK293-NOX5, NOX inhibitor project, primary screen (AID 1161). The settings on record: HEK293-NOX5, ionomycin, 45 min, higher = more signal.
Sequence of NADPH oxidase 5 (Homo sapiens) (Q96PH1 whole entry, looked up): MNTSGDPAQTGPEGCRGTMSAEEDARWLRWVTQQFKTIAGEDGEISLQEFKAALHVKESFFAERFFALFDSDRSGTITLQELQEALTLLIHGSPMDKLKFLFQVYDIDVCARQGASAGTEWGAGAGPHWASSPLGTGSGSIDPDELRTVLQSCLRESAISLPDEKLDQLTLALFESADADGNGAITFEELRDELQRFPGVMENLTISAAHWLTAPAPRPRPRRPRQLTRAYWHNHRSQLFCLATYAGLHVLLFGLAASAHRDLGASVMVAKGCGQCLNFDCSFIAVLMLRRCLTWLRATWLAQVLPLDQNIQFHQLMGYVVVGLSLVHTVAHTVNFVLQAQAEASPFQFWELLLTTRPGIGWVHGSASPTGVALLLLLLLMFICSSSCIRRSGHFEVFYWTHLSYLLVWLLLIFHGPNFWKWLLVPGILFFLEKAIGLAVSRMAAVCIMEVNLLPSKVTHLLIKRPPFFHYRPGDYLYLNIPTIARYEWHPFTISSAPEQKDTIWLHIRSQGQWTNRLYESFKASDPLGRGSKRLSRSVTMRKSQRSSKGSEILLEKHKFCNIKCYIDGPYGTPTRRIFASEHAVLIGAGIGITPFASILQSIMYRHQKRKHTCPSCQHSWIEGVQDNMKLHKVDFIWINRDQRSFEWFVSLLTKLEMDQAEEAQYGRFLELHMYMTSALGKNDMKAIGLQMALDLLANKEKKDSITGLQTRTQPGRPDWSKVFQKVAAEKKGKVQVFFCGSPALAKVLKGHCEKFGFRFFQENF

Active and inactive are the calls of the source.

Sequence of NADPH oxidase 4 (Homo sapiens) (Q9NPH5 whole entry, looked up): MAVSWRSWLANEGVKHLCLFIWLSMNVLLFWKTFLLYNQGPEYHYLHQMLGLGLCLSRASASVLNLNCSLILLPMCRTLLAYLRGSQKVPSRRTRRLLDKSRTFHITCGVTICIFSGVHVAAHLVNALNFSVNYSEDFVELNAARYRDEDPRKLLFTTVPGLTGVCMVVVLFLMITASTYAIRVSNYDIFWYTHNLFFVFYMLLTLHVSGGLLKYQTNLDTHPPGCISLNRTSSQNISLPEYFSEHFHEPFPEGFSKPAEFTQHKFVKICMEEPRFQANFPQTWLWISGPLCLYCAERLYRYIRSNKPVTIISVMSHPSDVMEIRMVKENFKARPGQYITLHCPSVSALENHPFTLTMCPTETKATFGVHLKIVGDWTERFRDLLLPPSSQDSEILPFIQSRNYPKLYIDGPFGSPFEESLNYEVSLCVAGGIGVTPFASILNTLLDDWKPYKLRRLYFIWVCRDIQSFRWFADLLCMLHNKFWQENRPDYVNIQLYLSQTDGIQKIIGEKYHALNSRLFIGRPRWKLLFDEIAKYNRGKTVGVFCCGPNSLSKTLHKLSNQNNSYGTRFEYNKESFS
Sequence of NADPH oxidase 2 (Homo sapiens) (P04839 whole entry, looked up): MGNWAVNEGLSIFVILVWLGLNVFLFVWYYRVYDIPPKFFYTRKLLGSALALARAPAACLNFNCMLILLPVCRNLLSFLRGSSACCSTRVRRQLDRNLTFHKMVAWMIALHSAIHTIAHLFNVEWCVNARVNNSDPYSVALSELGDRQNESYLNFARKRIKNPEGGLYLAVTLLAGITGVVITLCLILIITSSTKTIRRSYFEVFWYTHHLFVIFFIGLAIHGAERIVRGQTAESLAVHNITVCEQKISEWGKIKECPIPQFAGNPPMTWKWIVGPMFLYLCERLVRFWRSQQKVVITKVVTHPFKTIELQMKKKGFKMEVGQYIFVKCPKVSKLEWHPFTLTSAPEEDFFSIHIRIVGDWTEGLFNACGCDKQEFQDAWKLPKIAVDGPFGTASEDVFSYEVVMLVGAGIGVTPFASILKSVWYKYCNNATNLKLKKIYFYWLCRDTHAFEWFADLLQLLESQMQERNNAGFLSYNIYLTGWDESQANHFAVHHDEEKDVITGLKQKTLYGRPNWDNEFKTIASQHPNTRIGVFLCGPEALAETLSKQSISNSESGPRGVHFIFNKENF

For the molecule `[N-]=[N+]=NCc1ccccc1C[C@]1(C(=O)O)N=C(c2ccc(OCCCO)cc2)O[C@H]1c1ccccc1N=[N+]=[N-]`, the z-score in [1] was 0.23 (inactive); in assay [3], 36.3 (active); in assay [4], 33.8 (active); in [5], 4.02 (inactive); in [6], 10 (active); in assay [7], 0.468. For the same molecule, the z-score in assay [8] is -2.14 (inactive); in assay [9], 0.705 (inactive); in [10], -1.92. The same molecule returned a composite z-score in assay [2] of 0.396.
In the case of `O=C1OCCC/C=C\[C@H]2OC34C=CCN(Cn5nnc6ccccc65)C(=O)[C@H]3N(CCO)C(=O)[C@@H]4C12` (stereo not given in full), the z-score was 1.8 (inactive) in [1]; 1.55 (inactive) in [3]; 0.299 (inactive) in [4]; 0.292 (inactive) in assay [5]; 0.335 (inactive) in [6]; 1.64 in assay [7]. Besides, the z-score in assay [8] is 1.41 (inactive); in assay [9], 0.409 (inactive); in [10], 1.92. Also, the composite z-score in assay [2] was 0.16.
For `COc1cc2c(cc1O)C=[N+](Cc1cccc(OC(F)(F)F)c1)CC2`, the z-score in assay [1] was 0.272 (inactive); in [3] it was 3.05 (inactive); in assay [4] it was -1.25 (inactive); in assay [5], -0.747 (inactive); in assay [6], -2.03 (inactive); in assay [7], 0.818. Besides, the z-score was -4.18 (inactive) in [8], -2.56 (inactive) in [9] and -3.06 in assay [10]. Further, the composite z-score in assay [2] was -0.464.
Turning to `CN(C)C(=O)[C@]1(Cc2ccccc2CN=[N+]=[N-])N=C(c2ccc(OCCCO)cc2)O[C@@H]1c1ccccc1CN=[N+]=[N-]`, the z-score in [1] was -0.214 (inactive); in assay [3], 26.8 (active); in assay [4], 13.4 (active); in assay [5] it was 2.66 (inactive); in [6] it was -0.0196 (inactive); in assay [7] it was 1.18. The z-score in [8] is -3.36 (inactive); in assay [9], -1.6 (inactive); in [10] it was -1.78. The same molecule gave a composite z-score in [2] of 0.425.
As to `CCc1oc(CC[C@@H](CO)NC(=O)NCCn2cc(C3(O)CCCCC3)nn2)c(C(=O)OC)c1C(=O)OC`, the z-score in assay [1] was -1.26 (inactive); in [3] it was 25.6 (active); in assay [4], 7.39 (inactive); in [5], 0.709 (inactive); in assay [6] it was 1.07 (inactive); in [7], -0.524. In addition, the values for the z-score in assay [8], in [9] and in assay [10] were -1.59 (inactive), -0.491 (inactive) and -1.14, respectively. The composite z-score in assay [2] amounted to 0.0768.
Take `COC(=O)[C@@]1(Cc2ccc(F)cc2)[C@H]2c3cc(C(=O)N4CCCC4)n(Cc4ccc(C)o4)c3C[C@H]2CN1C(=O)c1ccccc1`: the z-score in assay [1] was -1.63 (inactive); in [3], 4.25 (inactive); in assay [4], 0.713 (inactive); in assay [5], 1.57 (inactive); in assay [6], 0.886 (inactive); in assay [7], -0.118. For the same molecule, the z-score is -0.0294 (inactive) in assay [8], -0.466 (inactive) in [9] and -3.03 in assay [10]. The composite z-score in assay [2] is -0.0464.
As for `CC(C)OC(=O)C=C1C[C@@H](c2ccccc2C(F)(F)F)O[C@@H](c2ccccc2C(F)(F)F)O1`, the z-score in [1] is -0.66 (inactive); in [3], 1.66 (inactive); in [4], 1.55 (inactive); in assay [5] it was 0.632 (inactive); in [6], 0.659 (inactive); in assay [7], -0.491. In addition, the z-score in [8] is 0.441 (inactive); in assay [9] it was -0.64 (inactive); in [10] it was -0.774. The composite z-score in [2] is -0.0011.
In the case of `COC(=O)C(CC#Cc1ccc2c(c1)[C@]1(C(=O)N2)[C@H](c2ccc(O)cc2)N2[C@H](c3ccccc3)[C@H](c3ccccc3)OC(=O)[C@H]2[C@@H]1C(=O)Nc1nc2ccccc2s1)C(=O)OC`, the z-score in [1] is 1.25 (inactive); in assay [3], 1.11 (inactive); in assay [4], -0.314 (inactive); in assay [5] it was -0.0671 (inactive); in assay [6], -1.84 (inactive); in assay [7], 2.08. In addition, the results for the z-score in [8], in [9] and in assay [10] were 2.11 (inactive), 0.604 (inactive) and 2.21, respectively. For the same molecule, in assay [2], the composite z-score stood at 0.506.
For the molecule `O=C1NC(=O)C2C1C=CC(C(O)c1ccccc1)N2Nc1ccc(Cl)cc1Cl` (stereo not given), the z-score in [1] was -1.87 (inactive); in assay [3], 5.08 (inactive); in [4], -0.32 (inactive); in assay [5], -3.3 (inactive); in [6], -1.8 (inactive); in assay [7], 0.726. The z-score is -0.169 (inactive) in [8], -4.94 (inactive) in assay [9] and -2.51 in assay [10]. Moreover, the composite z-score in assay [2] was 0.93.
Regarding `C=CCOC(=O)[C@H]1[C@@H]2C(=O)O[C@@H](c3ccccc3)[C@@H](c3ccccc3)N2[C@@H](c2ccc(OCCOC(=O)[C@@H]3C[C@@H]4C(=O)N[C@@H](CCCCN(C)C)C(=O)N4[C@@H]3c3ccc(O)cc3)cc2)[C@]12C(=O)Nc1ccc(I)cc12`, the z-score was -0.785 (inactive) in assay [1]; -0.117 (inactive) in assay [3]; 1.39 (inactive) in assay [4]; 5.33 (inactive) in assay [5]; 0.448 (inactive) in assay [6]; -0.724 in assay [7]. The z-score is 1.41 (inactive) in [8], 0.74 (inactive) in [9] and -0.496 in [10]. The composite z-score in [2] was -0.15.
Turning to `C=CCC(OC(C)=O)[C@@H]1[C@@H](N(Cc2cccc3ccccc23)C(=O)c2ccc(-c3ccccc3)cc2)c2cc(OCCCO)ccc2N1C(=O)Cc1ccc(OC)cc1` (stereo not given in full), the z-score in assay [1] was 0.571 (inactive); in assay [3] it was 0.177 (inactive); in [4] it was -0.172 (inactive); in [5], -1.02 (inactive); in assay [6] it was 0.0144 (inactive); in assay [7], 0.904. Further, the z-score is -1.6 (inactive) in assay [8], 0.32 (inactive) in [9] and 0.0661 in [10]. Also, the composite z-score in [2] was -0.277.
Regarding `CC(CO)N1C(=O)[C@@H]2C3C(=O)OCCC/C=C\[C@H]3OC23C=CCN(c2ccc4ccccc4c2)C(=O)[C@@H]13` (stereo not given in full), the z-score in [1] is 0.453 (inactive); in [3] it was 1.07 (inactive); in assay [4], 0.0843 (inactive); in assay [5], 1.87 (inactive); in [6] it was 0.011 (inactive); in assay [7], -0.13. The figures for the z-score in assay [8], in [9] and in assay [10] were 1.03 (inactive), -0.0122 (inactive) and 1.97, respectively. For the same molecule, the composite z-score in assay [2] is -0.147.
For `C=CCNC(=O)[C@@H]1[C@H]2C(=O)O[C@H](c3ccccc3)[C@H](c3ccccc3)N2[C@H](c2ccccc2OCCO)[C@@]12C(=O)N(C(=O)OCCOC)c1ccc(C#CCNC(N)=O)cc12`, the z-score is -0.302 (inactive) in assay [1]; 3.09 (inactive) in assay [3]; 0.483 (inactive) in assay [4]; 1.3 (inactive) in assay [5]; 0.466 (inactive) in assay [6]; 0.425 in [7]. Further, the z-score in assay [8] was 1.77 (inactive); in [9], 1.54 (inactive); in assay [10], -0.131. In assay [2], this molecule came in with a composite z-score of 0.395.
